# Source: PubChem BioAssay
# Only some compounds are listed: those with a hit (about 9.6% of all), similar ones and a draw of the others.
# PostGolgi ctrl: yeast control strain growth, post-Golgi counter-screen. efflux-deficient yeast background strain, growth absorbance A615, 16 h. inhibition, % at 10 µM. 5% of 98,000 active. AID 738
# PostGolgi yeast: growth inhibition of a yeast mutant, post-Golgi transport screen; post-Golgi transport phenotypic cell assay; 0.9% of 98,000 active; inhibition, % at 10 µM;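 note: yeast cells grown in 1536-well plates; yeast grown about 18 h at 30C before absorbance read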
# hDAT+cocaine: changed human dopamine transporter uptake under cocaine IC80; Q01959; LLC-PK1 hDAT cells, [14C]-dopamine uptake with cocaine IC80; actives deviate in either direction; B-score at 10 µM; 1.3% of 110,000 active;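 active = Z score or B-score, a plate-position-corrected score, falls beyond the plate's 99.7% confidence bounds, in either direction; inactive = both scores lie inside the 99.7% bounds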;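 note: scored against the spread of the other compound wells on the same plate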
# Target sequence (Q01959 whole entry, looked up): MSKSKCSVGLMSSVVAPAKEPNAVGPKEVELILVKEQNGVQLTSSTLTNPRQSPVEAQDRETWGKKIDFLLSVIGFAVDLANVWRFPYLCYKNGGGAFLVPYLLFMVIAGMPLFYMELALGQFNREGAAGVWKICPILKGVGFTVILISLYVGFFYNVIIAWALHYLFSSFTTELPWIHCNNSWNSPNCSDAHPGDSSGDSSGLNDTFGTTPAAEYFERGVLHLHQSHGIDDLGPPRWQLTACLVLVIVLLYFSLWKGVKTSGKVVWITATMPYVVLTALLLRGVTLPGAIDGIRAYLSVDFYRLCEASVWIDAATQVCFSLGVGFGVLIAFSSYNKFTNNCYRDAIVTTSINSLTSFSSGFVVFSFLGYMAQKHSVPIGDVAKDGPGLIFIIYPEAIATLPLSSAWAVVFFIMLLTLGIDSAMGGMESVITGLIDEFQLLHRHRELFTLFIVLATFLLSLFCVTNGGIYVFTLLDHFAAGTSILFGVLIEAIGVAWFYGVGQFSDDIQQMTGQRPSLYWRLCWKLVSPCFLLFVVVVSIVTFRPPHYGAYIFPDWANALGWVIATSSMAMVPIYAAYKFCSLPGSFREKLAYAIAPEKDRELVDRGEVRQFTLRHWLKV
# Cav3 T inh: blocks human Cav3.2 T-type calcium channel. 4% of 100,000 active. Cav3.2-expressing cells, Fluo-4 calcium fluorescence FDSS; active compounds read low. AID 449739. B-score at 10 µM;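 active = single-dose well whose peak fluorescence ratio is a statistical outlier from its plate by either plate-standardised score or position-corrected B-score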
# PLAP activator: activators of human placental alkaline phosphatase. 1.2% of 96,000 active. purified PLAP enzyme, luminescent substrate read-out; active compounds read high. P05187. activation fold at 20 µM. AID 696; in the data active = activation fold above about 2
# * marks the source's active call; other numbers are inactive results; · = not tested or not shown. Cut-off read from the data, not from the text of the source, unless noted: active = inhibition above about 30%; inactive = the rest.
SMILES,PostGolgi ctrl,PostGolgi yeast,hDAT+cocaine,Cav3 T inh,PLAP activator
O=S(=O)(c1ccccc1)c1nc(-c2ccco2)oc1N1CCCCCC1,42*,-8,-0.068,-3,1
COc1ccccc1CNc1ncnc2c1nnn2Cc1ccccc1,20,19,-2.2,-1.6,0.9
CCc1ccc(NC(=O)c2ccc(C3SCC(=O)N3CCc3ccccc3)cc2)cc1 (stereo not given),20,-1,·,·,1.4
O=C(/C=C/c1cccs1)Nc1nc(-c2ccccc2)cs1,33*,-3,-1.1,0.022,0.8
CCOc1ccc(-n2c(N)c(C(=O)NCc3cccnc3)sc2=S)cc1,32*,-7,0.52,0.63,1.1
COc1cccc(N2CC(C(=O)Nc3ccc(C(=O)OC(C)C)cc3)CC2=O)c1 (stereo not given),12,3,3.2*,-4.6*,1.1
C/C(=N\OC(=O)c1ccc(Cl)cc1)c1sc(-c2ccccc2)nc1C,4,0,-1.5,·,0.9
CC(C)C(=O)NCCc1nc(-c2ccccc2)no1,·,·,0.5,0.76,·
CC(=O)N(/N=C1\Sc2ccccc2C1=O)c1ccccc1C,33*,7,0.18,0.79,1
CCOC(=O)c1cn(-c2ccccc2)nc1-c1cccnc1,9,3,0.85,-0.18,·
Cc1cc([N+](=O)[O-])ccc1NCc1cccc2ccccc12,·,·,-1.4,-0.7,·
O=C(Nc1ccccc1)C1=C(O)CC(c2ccoc2)CC1=Nc1ccccc1 (stereo not given),46*,14,-0.61,-2.5,0.9
Cc1cc(C)c2nc(C(F)(F)F)c(C#N)c(N)c2c1,26,-1,0.87,1.7,0.7
CCCCCC(=O)Nc1nc(C)c(-c2csc(Nc3cc(OC)ccc3OC)n2)s1,4,1,1.1,-0.38,1.2
Oc1ccc(Br)cc1-c1nc2cnccn2c1NC1CCCCC1,86*,29,0.45,0.02,1.6
Cc1c(NC2=C(Cl)C(=O)N(c3ccccc3)C2=O)c(=O)n(-c2ccccc2)n1C,31*,7,-1.5,-0.32,1.7
COc1cccc(C2NC(CCSC)(C(=O)O)C3C(=O)N(C(C)C)C(=O)C23)c1O (stereo not given),40*,-9,-0.086,0.0044,1.1
COc1ccc(CCNC(=O)CSc2ccc(-c3ccccc3)nn2)cc1OC,2,7,2*,-0.19,0.9
CC(=O)C1=C(O)C(=O)N(c2cc(C(C)(C)C)on2)C1c1ccc(C(C)C)cc1 (stereo not given),1,-1,-0.18,-4.2*,1
CN(CC(=O)Nc1ccccc1C(=O)N1CCCC1)S(=O)(=O)c1ccc(Cl)cc1,0,7,-0.38,0.28,1.2
COc1ccc(N2CCN(CC(O)COc3ccc4c(c3)CCC4)CC2)cc1 (stereo not given),38*,11,0.02,-3.2,2*
Cc1ccccc1C(=O)NNC(=S)NC(=O)COc1ccccc1,25,19,-0.75,-3.3,2.4*
CC(C)OCC(O)CS(=O)Cc1ccccc1 (stereo not given),15,5,0.29,0.9,1
Cc1c(C(=O)O)c2cc(O)ccc2n1-c1ccccc1,23,-10,-0.45,0.76,1.3
CC(NC(=O)CC12CC3CC(CC(C3)C1)C2)C(=O)O (stereo not given),29,-2,-0.84,-3.5*,0.9
SMILES,PostGolgi ctrl,PostGolgi yeast,hDAT+cocaine,Cav3 T inh,PLAP activator
COc1ccccc1OCc1ccc(C(=O)NCC2CCCO2)o1 (stereo not given),8,0,-0.83,0.26,1
CCOc1cc(N2CCOCC2)c(OCC)cc1NC(=O)Cc1cccc(OC)c1,3,-2,-0.25,1.5,1.5
CCC(C(=O)O/N=C(\N)c1ccc(C)cc1)c1ccccc1 (stereo not given),11,13,0.18,-2.6,0.9
O=c1[nH]c(=O)n(C2CCCO2)cc1Br (stereo not given),-5,-1,0.51,-0.59,0.9
C=CCn1c(NC(=O)c2ccccc2Cl)c(C#N)c2nc3ccccc3nc21,14,4,0.19,-7*,1.1
CC1(C)N=C(c2ccc(Cl)cc2)C(=O)N1,1,8,0.3,0.51,1
CCCOC(=O)/C(C(N)=NCc1ccccc1)=C(\O)OCCC,8,-1,2.4,-2.1,0.8
Cc1ccc(O)c(-c2cc(C(=O)Nc3ccc(S(=O)(=O)N4CC(C)OC(C)C4)cc3)[nH]n2)c1 (stereo not given),2,-9,-0.19,0.38,1
CCCSc1nc2c(cnn2-c2ccc(C)cc2)c(=O)[nH]1,-2,2,-0.89,-1.4,1.2
Cc1ccc(NC(=O)C2CC(=O)NC(N3CCCCC3)=N2)cc1Cl (stereo not given),15,-7,0.51,-0.033,1.2
CO[C@H]1O[C@@H]2O[C@@]3(C)CC[C@H]4[C@H](C)CC[C@@H]([C@H]1C)[C@@]24OO3,·,·,0.048,-0.54,·
N#Cc1ccc(-n2c(-c3ccccc3)nnc2-c2ccccc2)cc1C#N,41*,4,0.32,0.2,·
N#Cc1c(C(F)(F)F)cc(-c2ccc(Cl)cc2)[nH]c1=O,20,5,1,-8.7*,1.1
Brc1ccc(OCc2nc(-c3ccccn3)n[nH]2)cc1,5,0,0.76,0.025,2.2*
CCCCCCC(=O)Nc1nc(C)c(-c2csc(Nc3cc(OC)ccc3OC)n2)s1,5,-2,2.4*,-0.61,0.9
Cn1ncc(C#N)c1NC(=O)c1cc(-c2ccccc2Cl)on1,30*,-5,0.08,0.36,1.2
COc1ccc2c(c1)c(C(O)CN1CCC3(CC1)OCCO3)c(C)n2C (stereo not given),7,-2,-0.88,1,1.3
Cn1cc(Cl)c(C(=O)OCC(=O)Nc2nc(-c3ccc(Br)cc3)cs2)n1,·,·,-0.5,-5.9*,·
CCOC(=O)Cn1c2ccccc2c2nc3ccccc3nc21,8,18,0.98,-1.5,1.3
O=C(CCCOc1ccccc1)Nc1ccc2c(c1)OCCO2,3,6,0.49,0.4,0.8
Cn1c(=O)c2cc(S(=O)(=O)NC(C(=O)NCc3cccnc3)c3ccccc3)ccc2n(C)c1=O (stereo not given),3,0,-0.12,0.19,1
O=C(c1ccccc1Nc1ccc(SC(F)F)cc1)N1CCCCCC1,25,4,0.31,-6.8*,1.1
CCOC(=O)c1sc(NC(=O)c2cc3n(n2)C(C(F)(F)F)CC(c2ccccc2)N3)c(C(=O)OCC)c1C (stereo not given),1,0,-0.72,-0.02,1
COc1ccc(N(CC(=O)NCc2cccs2)S(=O)(=O)c2c(C)n[nH]c2C)cc1,0,-2,1.4,-0.48,1.9
Clc1ccc(-n2ncc3c(NCc4ccccn4)ncnc32)cc1,32*,-3,1.1,-0.56,·
SMILES,PostGolgi ctrl,PostGolgi yeast,hDAT+cocaine,Cav3 T inh,PLAP activator
Cc1cccc(NC(=O)c2ccc(N(C)C3CCCCC3)c([N+](=O)[O-])c2)n1,16,-5,-1.1,-3,1.1
COc1ccc(S(=O)(=O)N2CCCC(C(=O)NCc3ccco3)C2)cc1Cl (stereo not given),5,-3,0.31,-0.27,1.2
CC(=O)/C(=N/Nc1ccccc1C)N1CCOCC1,8,-4,-0.93,0.73,1
CCN(c1cccc(C)c1)S(=O)(=O)c1ccc2c3c(cccc13)C(=O)N2,·,·,0.99,-2.4,·
O=C(CCCOc1ccccc1)N1CCN(c2ccc(F)cc2)CC1,5,-4,-0.073,-7.8*,1.2
COc1ccc(NC(=O)c2ccc3snnc3c2)cc1,·,·,-2.9*,-1.1,·
